The record followed here is PubChem BioAssay (NCATS).

A number with no mark means an inactive call. Results filed as inconclusive are left out. Activity calls are given as the source filed them. Unless noted, calls come from the whole dose curve; as a rule, active = well fitted curve in either direction with a large enough effect (not every such curve was filed as active); inconclusive = small, poorly fitted or top-dose-only effect, or another doubt; inactive = flat fitted curve, though single readings scatter.

The target in experiment [1] is Lysosomal acid glucosylceramidase (Homo sapiens) (UniProt P04062). Briefly: Glucocerebrosidase-p2 (AID 348; in the data active = potency below about 10 µM; note: potency is the fitted concentration of half-maximal effect). The following applies: purified GBA, blue fluorogenic substrate, 40 min. The method, boiled down: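 Normal human glucocerebrosidase (0.2 nM) with blue fluorogenic substrate (80 uM final) in citrate/phosphate pH 5.9 with 10mM sodium taurocholate, 0.01% tween-20; 40 min RT, NaOH/glycine stop; fluorescence Ex 365/Em 440; AC50 from a titration from 0.6 nM upwards.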

Experiment [2] is described as follows: AP1 Signaling Pathway (AID 357).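 Note: ME-180 reporter cells stimulated with EGF at its EC50 level; % is set by controls: 0 for no effect and ±100 for the full control effect.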 The following applies: ME-180 AP-1-bla reporter, EGF-induced, beta-lactamase ratio, 5 h; at 7.69 µM (top of the series) unless noted. The procedure, abridged: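 A ratiometric CCF4 readout (405 nm excitation; 460 and 530 nm emission) quantified AP-1-driven beta-lactamase in ME-180 cells after 5 h with compound and EC50 EGF; AC50 values were derived for activators and inhibitors.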

Experiment [3] is described as follows: Stat Signaling Pathway (AID 446).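 Note: ME-180 cervical cancer cells given 40 pM IL-6 alongside compound; SIE-controlled beta-lactamase reporter measured as 460/530 nm FRET emission ratio; % is set by controls: 0 for no effect and ±100 for the full control effect.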 The following applies: ME-180 SIE beta-lactamase reporter, IL-6 stimulated, 5 h; at 7.69 µM (top of the series) unless noted. The procedure, abridged: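 Overnight-plated ME-180 cells bearing a STAT Inducible Element beta-lactamase reporter; 5 h co-exposure to compound and 40 pM IL-6; values normalized to 300 pM IL-6 and 125 nM JAK inhibitor controls.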

In experiment [4] the target is Glucocorticoid receptor (Homo sapiens) (UniProt P04150). Briefly: GR-EFC Redistribution (AID 451; calls by dose curve; note: potency is the fitted concentration of half-maximal effect). The following applies: CHO-K1 GR-EFC translocation, beta-gal luminescence, 2 h. The method, boiled down:
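Translocation of GR-ED fusion to nuclear EA restores b-gal, read by luminescence after 1 h room-temperature detection. Engineered CHO-K1 biosensor cells, 1,000/well, exposed 2 h at 37 C to titrations up to 46 uM final.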

In experiment [5] the target is Mitogen-activated protein kinase 10 (Mus musculus) (UniProt Q61831). Briefly: JNK3 AlphaScreen Assay (AID 530).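 Note: kinase came from lysate of stimulated human HepG2 cells; signal reports phosphorylation of biotinylated GST-cJun 1-79 at Ser73 with 10 µM ATP; % is set by controls: 0 for no effect and ±100 for the full control effect.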 The following applies: JNK3 lysate, c-Jun phosphorylation; series mostly up to 57.1 µM. The method, boiled down:
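Kinase buffer: 20 mM Tris-HCl pH 7.6, 10 mM MgCl2, 1 mM DTT, 0.1 mM Na3VO4, 0.01% Tween-20; ATP 10 uM. Substrate biotin-GST-cJun(1-79), enzyme from activated HepG2 lysates. Detection by Ser73 phospho-antibody AlphaScreen.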
In general terms: Alpha assays give light when donor and acceptor beads are brought close together.

The nature of experiment [6]: Primary qHTS for small molecule stabilizers of the endoplasmic reticulum resident proteome: Secreted ER Calcium Modulated Protein (SERCaMP) assay (AID 1508630; active = well fitted curve in the direction sought with a large enough effect; an effect the other way counts as inactive or inconclusive; note: % is set by controls: 0 for no effect and ±100 for the full control effect). The following applies: SH-SY5Y GLuc-SERCaMP (Gaussia luciferase released on ER calcium loss) secretion, thapsigargin, luminescence; series mostly up to 38.4 µM. The method, boiled down: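 The SH-SY5Y reporter protocol was run at 3 concentrations up to 38.3 uM (primary) or 11 concentrations (follow-up): 16 h compound, 100 nM thapsigargin for 4 h, then extracellular luciferase luminescence.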
On the technique in general: In qHTS, concentration-response curves come from the screen itself.

The nature of experiment [7]: NFAT Signaling Pathway (AID 444). The following applies: Jurkat NFAT-bla M1, carbachol, beta-lactamase ratio, 5 h; at 7.69 µM (top of the series) unless noted. The method, boiled down:
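Read-out: CCF4 FRET ratio (460 nm/530 nm) after 1 h RT dye loading, used for %activity and AC50 from titration series. Cells: Jurkat NFAT-β-lactamase/M1 line, treated with compound plus 1 uM carbachol for 5 h, 37 °C.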

The target of experiment [8] is 3',5'-cyclic-AMP phosphodiesterase 4B (Homo sapiens) (UniProt Q07343). Briefly: qHTS Assay for Inhibitors of PDE-IV (AID 607; active = well fitted activation curve with a large enough effect in the main read-out, with a control signal flat, not every such curve was filed as active; note: % of control where 0% means no effect). The following applies: HEK293 ACTOne CNG channel cells, membrane potential fluorescence; series mostly up to 22.9 µM. The procedure, abridged:
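Live HEK293 cells with a modified cyclic nucleotide-gated (CNG) channel report intracellular cAMP via membrane-potential dye fluorescence (ex 535/em 590 nm). Endogenous PDE-IV was targeted. Compounds were tested at up to 22.9 uM final; RO 20-1724 100 uM served as control.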

Experiment [9] has as its target Cytochrome P450 3A4 (Homo sapiens) (UniProt P08684). Briefly: qHTS Assay for Inhibitors and Substrates of Cytochrome P450 3A4 (AID 884; active = well fitted curve in the direction sought with a large enough effect; an effect the other way counts as inactive or inconclusive; note: nearly all actives have a fitted effect of over 50% in size; note: potency is the fitted concentration of half-maximal effect). The following applies: recombinant CYP3A4, Luciferin-PPXE luminescence; series mostly up to 57.1 µM. The procedure, abridged: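 Luminescent readout of luciferin produced by CYP3A4 (20 nM) dealkylation of Luciferin-PPXE, 25 uM (its KM). NADPH-driven reaction ran 60 min at RT after 10 min compound preincubation; data scaled to 57 uM ketoconazole as 100% inhibition.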

Experiment [10] has the same target. Briefly: qHTS Assay for Activators of Cytochrome P450 3A4 (AID 885; active = well fitted curve in the direction sought with a large enough effect; an effect the other way counts as inactive or inconclusive; note: nearly all actives have a fitted effect of over 65% in size; note: potency is the fitted concentration of half-maximal effect). The following applies: recombinant CYP3A4, Luciferin-PPXE luminescence, 60 min; series mostly up to 57.1 µM. The method, boiled down:
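Using 20nM recombinant human CYP3A4 in potassium phosphate (200mM), substrate Luciferin-PPXE at 25uM, luminescent luciferin detection followed a 60-min RT NADPH reaction; data scaled to 57 uM ketoconazole.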

For experiment [11], the target named is Glucocorticoid receptor (Homo sapiens) (UniProt P04150). Briefly: GR-GFP Redistribution (AID 450;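 active = compounds whose dose series gives a full or clear partial fitted curve of increased nuclear translocation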; note: potency is the fitted concentration of half-maximal effect). The following applies: U2OS GR-GFP nuclear translocation, laser cytometry, 2 h.
Experiment [12] in a line: qHTS Assay for Identification of Small Molecule Agonists for Hypoxia Response Element Signaling Pathway (AID 914; active = well fitted activation curve with a large enough effect in the signal ratio, with a control signal flat, not every such curve was filed as active; the % refers to the signal ratio; note: % of control where 0% means no effect). The following applies: ME-180 (cervical carcinoma) HRE-bla reporter, beta-lactamase ratio, CoCl2, 17 h; activation: active compounds read high. The method, boiled down:
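Read-out: CCF4 FRET ratio of 460nm to 530nm emission (excitation 405nm) after 2.5 hours at room temperature, taken from HRE-bla ME-180 cells that had been exposed to compound and EC50 CoCl2 for 17 hours.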

For experiment [13], the target named is Cytochrome P450 2C19 (Homo sapiens) (UniProt P33261). Briefly: qHTS Assay for Inhibitors and Substrates of Cytochrome P450 2C19 (AID 899; active = well fitted curve in the direction sought with a large enough effect; an effect the other way counts as inactive or inconclusive; note: potency is the fitted concentration of half-maximal effect; nearly all actives have a fitted effect of over 60% in size). The following applies: recombinant CYP2C19, luciferin-H EGE luminescence; series mostly up to 57.1 µM. The method, boiled down: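 5nM enzyme + 10uM Luciferin-H EGE (=KM), 50mM KPO4; cpd pin-transferred, 10 min 37C; NADPH regen, 60 min 37C; stopped w/ luciferin detection reagent, 20 min; luminescence. Normalized to 57uM ketoconazole (AC100).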

The target in experiment [14] is Cytochrome P450 1A2 (Homo sapiens) (UniProt P05177). Briefly: p450-cyp1a2 (AID 410; calls by dose curve; note: potency is the fitted concentration of half-maximal effect). The following applies: recombinant CYP1A2, luciferin-ME demethylation, luminescence; series mostly up to 57 µM. The procedure, abridged:
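Read-out is luminescence from luciferin produced by CYP1A2 demethylation of Luciferin-ME (100uM, at Km). Detection reagent stopped the 60 min NADPH-dependent reaction; signals were normalized to 57 uM furafylline.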

Sequence of Cytochrome P450 3A4 (Homo sapiens) (P08684 whole entry, looked up): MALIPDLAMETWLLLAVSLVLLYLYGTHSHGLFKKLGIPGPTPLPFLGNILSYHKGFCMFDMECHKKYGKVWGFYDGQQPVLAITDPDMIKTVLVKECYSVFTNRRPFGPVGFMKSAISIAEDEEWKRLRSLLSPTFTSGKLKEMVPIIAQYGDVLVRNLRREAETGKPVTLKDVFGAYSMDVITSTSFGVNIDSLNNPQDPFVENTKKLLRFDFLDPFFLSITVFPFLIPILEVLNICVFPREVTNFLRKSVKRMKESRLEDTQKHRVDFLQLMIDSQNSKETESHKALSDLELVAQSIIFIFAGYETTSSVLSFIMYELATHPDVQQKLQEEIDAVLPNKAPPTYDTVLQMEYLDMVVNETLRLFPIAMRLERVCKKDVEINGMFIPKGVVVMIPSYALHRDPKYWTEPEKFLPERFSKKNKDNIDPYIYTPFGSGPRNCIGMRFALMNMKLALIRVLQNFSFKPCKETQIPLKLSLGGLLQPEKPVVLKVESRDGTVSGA
Sequence of Lysosomal acid glucosylceramidase (Homo sapiens) (P04062 whole entry, looked up): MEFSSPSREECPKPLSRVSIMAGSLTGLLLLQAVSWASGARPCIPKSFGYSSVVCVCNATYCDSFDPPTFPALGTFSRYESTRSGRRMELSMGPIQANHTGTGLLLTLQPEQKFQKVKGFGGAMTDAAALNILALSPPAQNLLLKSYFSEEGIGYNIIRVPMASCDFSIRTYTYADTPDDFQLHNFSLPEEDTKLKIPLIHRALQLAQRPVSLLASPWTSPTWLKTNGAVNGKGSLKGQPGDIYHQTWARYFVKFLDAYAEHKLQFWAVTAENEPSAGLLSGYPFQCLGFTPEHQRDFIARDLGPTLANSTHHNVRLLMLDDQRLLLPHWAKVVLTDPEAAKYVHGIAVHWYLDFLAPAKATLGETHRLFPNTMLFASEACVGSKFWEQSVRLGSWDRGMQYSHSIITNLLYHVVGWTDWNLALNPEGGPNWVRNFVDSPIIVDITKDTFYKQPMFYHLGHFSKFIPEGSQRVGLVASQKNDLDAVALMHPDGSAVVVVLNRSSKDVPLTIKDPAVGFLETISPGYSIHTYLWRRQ
Sequence of Glucocorticoid receptor (Homo sapiens) (P04150 whole entry, looked up, the tested form may be a part): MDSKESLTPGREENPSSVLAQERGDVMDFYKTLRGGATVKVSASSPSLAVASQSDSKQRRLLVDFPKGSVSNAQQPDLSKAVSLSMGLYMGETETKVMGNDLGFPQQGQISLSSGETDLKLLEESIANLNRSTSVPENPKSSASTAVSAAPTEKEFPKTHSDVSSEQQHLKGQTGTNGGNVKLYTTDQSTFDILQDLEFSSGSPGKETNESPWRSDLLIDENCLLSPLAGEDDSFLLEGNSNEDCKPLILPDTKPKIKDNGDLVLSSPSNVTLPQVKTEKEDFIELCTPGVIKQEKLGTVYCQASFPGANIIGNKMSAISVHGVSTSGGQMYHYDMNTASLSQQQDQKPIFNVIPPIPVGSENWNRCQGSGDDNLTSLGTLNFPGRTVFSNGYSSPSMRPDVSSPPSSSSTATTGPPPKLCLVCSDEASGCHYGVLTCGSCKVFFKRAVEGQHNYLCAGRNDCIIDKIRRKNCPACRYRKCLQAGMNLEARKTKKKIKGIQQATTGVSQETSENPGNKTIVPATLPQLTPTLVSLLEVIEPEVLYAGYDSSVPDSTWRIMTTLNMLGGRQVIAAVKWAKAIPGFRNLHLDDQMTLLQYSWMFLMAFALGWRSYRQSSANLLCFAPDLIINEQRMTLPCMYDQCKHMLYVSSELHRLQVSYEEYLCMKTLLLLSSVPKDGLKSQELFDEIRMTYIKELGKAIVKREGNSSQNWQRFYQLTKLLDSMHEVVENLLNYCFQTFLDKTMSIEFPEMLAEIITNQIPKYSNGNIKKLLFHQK
Sequence of 3',5'-cyclic-AMP phosphodiesterase 4B (Homo sapiens) (Q07343 whole entry, looked up): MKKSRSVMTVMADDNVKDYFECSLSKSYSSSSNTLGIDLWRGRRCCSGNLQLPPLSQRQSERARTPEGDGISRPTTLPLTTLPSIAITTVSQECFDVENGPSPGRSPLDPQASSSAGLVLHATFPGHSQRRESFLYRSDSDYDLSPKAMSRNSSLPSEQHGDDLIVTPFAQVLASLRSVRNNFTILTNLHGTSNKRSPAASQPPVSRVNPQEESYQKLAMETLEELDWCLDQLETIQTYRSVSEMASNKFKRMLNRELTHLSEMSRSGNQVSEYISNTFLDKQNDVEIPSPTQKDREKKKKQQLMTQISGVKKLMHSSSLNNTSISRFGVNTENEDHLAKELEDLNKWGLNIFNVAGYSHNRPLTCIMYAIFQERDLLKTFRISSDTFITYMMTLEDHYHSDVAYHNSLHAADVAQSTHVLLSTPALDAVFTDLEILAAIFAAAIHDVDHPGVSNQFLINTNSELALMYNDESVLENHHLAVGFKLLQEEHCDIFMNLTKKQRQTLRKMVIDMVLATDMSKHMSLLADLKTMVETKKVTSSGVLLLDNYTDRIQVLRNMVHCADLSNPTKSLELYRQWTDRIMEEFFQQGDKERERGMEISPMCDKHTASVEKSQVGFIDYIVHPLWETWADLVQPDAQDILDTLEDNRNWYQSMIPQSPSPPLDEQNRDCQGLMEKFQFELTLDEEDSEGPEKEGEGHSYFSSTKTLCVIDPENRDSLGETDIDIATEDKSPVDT
Sequence of Cytochrome P450 1A2 (Homo sapiens) (P05177 whole entry, looked up): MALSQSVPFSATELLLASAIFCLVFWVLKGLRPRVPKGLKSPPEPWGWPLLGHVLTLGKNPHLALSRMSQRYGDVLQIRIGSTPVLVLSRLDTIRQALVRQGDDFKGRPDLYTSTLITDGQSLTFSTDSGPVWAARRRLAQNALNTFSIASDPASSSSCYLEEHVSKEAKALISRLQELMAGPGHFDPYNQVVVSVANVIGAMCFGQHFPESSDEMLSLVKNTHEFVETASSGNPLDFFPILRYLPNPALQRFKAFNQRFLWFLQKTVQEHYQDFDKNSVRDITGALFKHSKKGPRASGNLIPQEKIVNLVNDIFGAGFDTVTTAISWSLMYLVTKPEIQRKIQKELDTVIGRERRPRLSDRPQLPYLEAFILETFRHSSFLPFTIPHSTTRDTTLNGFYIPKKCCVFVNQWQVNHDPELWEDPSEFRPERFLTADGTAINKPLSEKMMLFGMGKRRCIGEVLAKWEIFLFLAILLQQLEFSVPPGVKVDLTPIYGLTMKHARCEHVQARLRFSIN
Sequence of Cytochrome P450 2C19 (Homo sapiens) (P33261 whole entry, looked up): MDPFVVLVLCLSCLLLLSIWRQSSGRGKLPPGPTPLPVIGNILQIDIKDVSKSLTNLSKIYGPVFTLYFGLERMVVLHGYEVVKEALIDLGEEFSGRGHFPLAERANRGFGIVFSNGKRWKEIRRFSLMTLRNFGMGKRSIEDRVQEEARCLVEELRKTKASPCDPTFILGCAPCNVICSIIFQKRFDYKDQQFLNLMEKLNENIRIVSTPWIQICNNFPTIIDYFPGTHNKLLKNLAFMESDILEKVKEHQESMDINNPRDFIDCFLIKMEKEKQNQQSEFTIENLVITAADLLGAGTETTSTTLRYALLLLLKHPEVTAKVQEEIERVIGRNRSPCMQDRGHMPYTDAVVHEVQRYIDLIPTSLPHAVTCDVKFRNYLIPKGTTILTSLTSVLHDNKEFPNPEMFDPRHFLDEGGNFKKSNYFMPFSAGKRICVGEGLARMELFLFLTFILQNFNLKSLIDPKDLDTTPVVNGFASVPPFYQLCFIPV

`O=S(=O)(c1ccccc1)N1CCC2(CCCN(Cc3ccccc3)C2)CC1`: the Potency in [1] is > 11.4 µM; in experiment [4], > 46 µM. Moreover, the activity change, negative = inhibition in experiment [2] is 10.9%. Further, the activity, negative = inhibition in experiment [3] was 5.57%. Besides, the Potency entry in [5] is “inactive”. In addition, the result in experiment [6] was inactive.

Take `O=C(c1ccco1)N1CCC2(CC1)CN(c1ncccn1)C2`: the results for the Potency in experiment [1], in [4] and in [10] were > 11.4 µM, > 46 µM and 15.8 µM (active), respectively. Also, the activity change, negative = inhibition in [2] was -3.83%; in experiment [7], 0.563%. Further, the activity, negative = inhibition in experiment [3] was 2.05%. Besides, the Potency result in experiment [5], in [8] and in [9] was “inactive” in each case. In addition, the outcome in experiment [6] was inactive.

On to `O=C(c1csnn1)N1CCC2(CCCN(c3ccccn3)C2)CC1`, for which the results for the Potency in [1] and in [4] were > 11.4 µM and > 46 µM, respectively. Moreover, in experiment [2], the activity change, negative = inhibition is -4.82%. Moreover, the activity, negative = inhibition in [3] was 9.35%. Moreover, the Potency entry in experiment [5] and in [8] was “inactive” in each case. For the same compound, in experiment [6], the result was inactive.

Turning to `COCCn1c(=O)c(-c2cccs2)nc2cnc(OCc3ccccc3)nc21`, the figures for the Potency in [1], in [11] and in experiment [4] were > 11.4 µM, > 9.22 µM and > 46 µM, respectively. The activity change, negative = inhibition in [2] was 2.42%; in [7], 4.34%. For the same compound, the Potency entry in experiment [5] and in experiment [10] was “inactive” in each case. Moreover, in experiment [6], the outcome was inactive.

As to `N#CCCn1c(=O)c(-c2cccs2)nc2cnc(Oc3ccccc3)nc21`, the Potency is > 11.4 µM in experiment [1], > 9.22 µM in experiment [11] and > 46 µM in [4]. Moreover, the activity change, negative = inhibition in experiment [2] is 9.42%; in experiment [7], 15.6%. In addition, the Potency result in experiment [5] and in experiment [8] was “inactive” each time. The outcome in [6] was inactive.

Turning to `Cn1cccc1C(=O)N1CCC[C@@]2(CCN(c3cccc(-c4ccccc4)c3)C2)C1`, the Potency is > 11.4 µM in experiment [1], > 46 µM in experiment [4] and 7.94 µM (active) in experiment [9]. Moreover, the values for the activity change, negative = inhibition in experiment [2] and in [7] were -10.7% and -10.5%, respectively. Also, the activity, negative = inhibition in experiment [3] was -14.4%. In addition, the Potency entry in experiment [10] was “inactive”. Further, the outcome in experiment [6] was inactive.

Consider `COC(=O)N1CCC2(CCCN(c3ncccn3)C2)CC1`, for which the Potency is > 11.4 µM in [1] and > 46 µM in [4]. Further, the activity change, negative = inhibition in experiment [2] is -15%; in experiment [7], 6.41%. Also, in experiment [3], the activity, negative = inhibition was 1.72%. The Potency result in experiment [5] and in experiment [8] was “inactive” throughout. The activation in experiment [12] is 12.6%. For the same compound, the outcome in [6] was inactive.

Turning to `O=S(=O)(c1ccccc1)N1CCC2(CCN(c3ccccc3)CC2)CC1`, the values for the Potency in [1] and in [4] were > 11.4 µM and > 46 µM, respectively. Further, the activity change, negative = inhibition in [2] was 6.91%; in experiment [7] it was -1.26%. For the same compound, in experiment [3], the activity, negative = inhibition was -14.2%. In addition, the Potency result in [5], in experiment [8] and in [10] was “inactive” throughout. Moreover, in [6], the outcome was inactive.

With `COc1ccc(C(=O)N2CCC3(CCCN(c4ccncc4)C3)CC2)cc1`, the Potency in [1] is > 11.4 µM; in [4] it was > 46 µM. In experiment [2], the activity change, negative = inhibition is 7.18%. Moreover, in experiment [3], the activity, negative = inhibition is 8.4%. The Potency result in experiment [5] and in experiment [8] was “inactive” in each case. Moreover, in experiment [6], the outcome was inactive.

Consider `O=C(c1cccc(F)c1)N1CCC2(CCCN(c3ccccc3)C2)CC1`, for which the Potency in [1] is > 11.4 µM; in [4], > 46 µM; in [13], 5.01 µM (active). Moreover, the activity change, negative = inhibition in experiment [2] is -4.36%; in [7] it was -1.29%. Besides, the activity, negative = inhibition in experiment [3] is -11.8%. Further, the Potency entry in [5] and in experiment [8] was “inactive” throughout. In addition, the activation in [12] is -3.27%. Besides, in [6], the outcome was inactive.

In the case of `O=C(Nc1ccccc1)N1CCCC2(CCN(C(=O)c3csnn3)CC2)C1`, the Potency in experiment [1] was > 11.4 µM; in [4], > 46 µM. Besides, the activity change, negative = inhibition in experiment [2] was -9.89%; in experiment [7], -7.97%. Also, the activity, negative = inhibition in [3] is -7.07%. For the same compound, the Potency entry in experiment [5], in experiment [8] and in [10] was “inactive” in each case. In addition, the result in experiment [6] was inactive.

On to `COc1ccc(NC(=O)N2CC[C@@]3(CCCN(C(=O)c4cccc(F)c4)C3)C2)cc1`, for which the figures for the Potency in [1] and in experiment [4] were > 11.4 µM and > 46 µM, respectively. The activity change, negative = inhibition was -11.4% in experiment [2] and 6.04% in [7]. In addition, in experiment [3], the activity, negative = inhibition was -0.331%. Further, the Potency result in experiment [5], in [8] and in experiment [10] was “inactive” each time. The outcome in experiment [6] was inactive.

On to `COCCn1c(=O)c(-c2ccc(OC)cc2)nc2cnc(Oc3cccc(Cl)c3)nc21`, for which the Potency in [1] is > 11.4 µM; in experiment [14], 6.31 µM (active); in experiment [11], > 9.22 µM; in [4], > 46 µM. For the same compound, in experiment [7], the activity change, negative = inhibition was -0.562%. In addition, in [3], the activity, negative = inhibition was 21.8%. Further, the Potency result in experiment [5], in experiment [8] and in [10] was “inactive” throughout. In experiment [6], the result was inactive.
